Experimental findings from PubChem BioAssay are described below.

Assay [1] can be described thus: binders of probe aFSTL3 on microarray, primary screen, stem cell growth factor project, biochemical, small-molecule microarray, fluorescence 635/667 (AID 1064).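 Note: measures binding of the biotinylated anti-FSTL3 antibody to printed compounds.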 The following applies: higher = more signal.
A short description of assay [2]: binders from COS7 lysate, DM2A8 probe, primary screen, torsin A project, cell lysate, small-molecule microarray, fluorescence 635/667 (AID 1065). The following applies: higher = more signal, COS7 lysate expressing mutant human TOR1A.
Assay [3] can be described thus: binders of probe aFGF2 on microarray, primary screen, stem cell growth factor project, biochemical, small-molecule microarray, fluorescence 635/667 (AID 1067).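 Note: measures binding of biotinylated aFGF2 protein to printed compounds on slides; z-score merges feature fluorescence and signal-to-noise across triplicate slides.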 The following applies: higher = more signal.
Assay [4] in a line: binders of probe aFGF10 on microarray, primary screen, stem cell growth factor project, biochemical, small-molecule microarray, fluorescence 635/667 (AID 1071).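 Note: score merges 667 nm spot intensity and signal to noise from triplicate slides.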 The following applies: higher = more signal.
The target of assay [5] is Neurogenic locus notch homolog protein 2 (Homo sapiens) (UniProt Q04721). Nature of the assay: Notch2 binders on small-molecule microarrays, primary screen, biochemical, small-molecule microarray, 635 nm fluorescence, stem cell growth factors (AID 1073). The conditions noted are these: Notch2 binding, higher = more signal.
In assay [6] the target is Pro-neuregulin-1, membrane-bound isoform (Homo sapiens) (UniProt Q02297). Nature of the assay: NRG1 binders on small-molecule microarrays, primary screen, psychiatric disease protein project, biochemical, small-molecule microarray, fluorescence 635/667 (AID 1075).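 Note: score combines 667 nm spot fluorescence with signal to noise.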 The conditions noted are these: NRG1 binding, 635 nm fluorescence, higher = more signal.
Assay [7] deals with Neuregulin-1 EGF-like domain. Nature of the assay: binders of neuregulin-1 EGF-like domain, primary screen, biochemical, small-molecule microarray, 635 nm fluorescence (AID 1081).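 Note: binding of the protein to compounds printed on small-molecule microarray slides.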 The conditions noted are these: small-molecule microarray binding, higher = more signal.
The nature of assay [8]: FRG1 promoter luciferase signal modulators, primary screen, FRG1 inhibition for FSHD, cell-based, C2C12 myotubes, firefly/Renilla luciferase, luminescence (AID 1084). The conditions noted are these: higher = more signal, called active from +8 up or from −8 down.
Assay [9] in a line: binders of probe aFST on microarray, primary screen, stem cell growth factor project, biochemical, small-molecule microarray, fluorescence 635/667 (AID 1086).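 Note: score merges 667 nm fluorescence with signal-to-noise of each printed compound spot.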 The conditions noted are these: higher = more signal.
Assay [10] is described as follows: binders of probe aHhip on microarray, primary screen, stem cell growth factor project, biochemical, small-molecule microarray, fluorescence 635/667 (AID 1087).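 Note: score merges spot fluorescence at 667nm with spot signal to noise ratio.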 The conditions noted are these: higher = more signal.
Assay [11] relates to PRMT1 (protein arginine N-methyltransferase 1). Description: PRMT1 binders on small-molecule microarrays, primary screen, biochemical, small-molecule microarray, 635 nm fluorescence (AID 1088).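 Note: binding of Prmt1 protein to compounds spotted on small-molecule microarray slides.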 The following applies: small-molecule microarray binding, higher = more signal.
Assay [12] in a line: yeast growth modulation, basal conditions, primary screen, YJM789 clinical isolate, OD600, 24 h (AID 1089).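 Note: growth of clinical yeast isolate S. cerevisiae YJM 789 seeded 1000 cells per well; test concentration not given here.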 The conditions noted are these: S. cerevisiae YJM789 growth, higher = more signal, called active from +8 up or from −8 down.
A short description of assay [13]: fission yeast growth modulation, primary screen, strain 972, OD600, 24 h, no modulator (AID 1090).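 Note: basal condition with compound alone and no growth modifier present; test concentration not given here.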 The conditions noted are these: S. pombe 972 growth, higher = more signal, called active from +8 up or from −8 down.
Assay [14] is described as follows: S. cerevisiae growth modulation with rapamycin, primary screen, strain BY4716, OD600, 96 h (AID 1091). Note: test concentration not given here. The conditions noted are these: higher = more signal, called active from +8 up or from −8 down.
Assay [15] concerns the target Torsin-1A-interacting protein 2 (Homo sapiens) (UniProt Q8NFQ8). Description: LULL1 binders on small-molecule microarray, primary screen, cell lysate, human LULL1 lysate, 635/667 nm fluorescence (AID 1092).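 Note: probe is lysate of COS7 cells overexpressing human LULL1; score merges per-feature 667 nm fluorescence with signal-to-noise.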 The following applies: hLULL1 lysate binding, 635 nm fluorescence, higher = more signal.
A short description of assay [16]: E. coli growth modulation, two-sided OD650, primary screen, E. coli filamentation project, strain DRC41, 24 h (AID 1093).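 Note: MC1000 strain lacking acrAB efflux and sulA so SOS filamentation is blocked; test concentration not given here.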 The following applies: OD650, 24 h, higher = more signal, called active from +8 up or from −8 down.
Assay [17] is described as follows: small-molecule microarray binders of probe aLefty2, primary screen, biochemical, biotinylated probe, 635/667 nm fluorescence (AID 1094).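 Note: score merges spot fluorescence near 667 nm with spot signal-to-noise ratio.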 The conditions noted are these: higher = more signal.
Assay [18] concerns Noggin (protein binding on small-molecule microarray). Nature of the assay: Noggin binders on small-molecule microarray, primary screen, biochemical, 635/667 nm fluorescence (AID 1095).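 Note: score merges 667 nm feature fluorescence with signal to noise over triplicate slides.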 The conditions noted are these: 635 nm fluorescence, higher = more signal.
Assay [19] addresses Neurogenic locus notch homolog protein 3 (Homo sapiens) (UniProt Q9UM47). Nature of the assay: NOTCH3 binders on small-molecule microarray, primary screen, biochemical, 635/667 nm fluorescence (AID 1096). The conditions noted are these: NOTCH3 binding, 635 nm fluorescence, higher = more signal.
The nature of assay [20]: small-molecule microarray binders of probe aEGFR, primary screen, biochemical, biotinylated probe, 635/667 nm fluorescence (AID 1097).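 Note: probe is a biotinylated anti-EGFR antibody binding compounds printed on slides; score combines fluorescence near 667 nm and signal to noise of each spot.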 The conditions noted are these: higher = more signal.

Molecules are shown by their SMILES. Calls of active or inactive are those of the source.

Chain of Neurogenic locus notch homolog protein 2 (Homo sapiens) (Q04721 whole entry, looked up, canonical isoform): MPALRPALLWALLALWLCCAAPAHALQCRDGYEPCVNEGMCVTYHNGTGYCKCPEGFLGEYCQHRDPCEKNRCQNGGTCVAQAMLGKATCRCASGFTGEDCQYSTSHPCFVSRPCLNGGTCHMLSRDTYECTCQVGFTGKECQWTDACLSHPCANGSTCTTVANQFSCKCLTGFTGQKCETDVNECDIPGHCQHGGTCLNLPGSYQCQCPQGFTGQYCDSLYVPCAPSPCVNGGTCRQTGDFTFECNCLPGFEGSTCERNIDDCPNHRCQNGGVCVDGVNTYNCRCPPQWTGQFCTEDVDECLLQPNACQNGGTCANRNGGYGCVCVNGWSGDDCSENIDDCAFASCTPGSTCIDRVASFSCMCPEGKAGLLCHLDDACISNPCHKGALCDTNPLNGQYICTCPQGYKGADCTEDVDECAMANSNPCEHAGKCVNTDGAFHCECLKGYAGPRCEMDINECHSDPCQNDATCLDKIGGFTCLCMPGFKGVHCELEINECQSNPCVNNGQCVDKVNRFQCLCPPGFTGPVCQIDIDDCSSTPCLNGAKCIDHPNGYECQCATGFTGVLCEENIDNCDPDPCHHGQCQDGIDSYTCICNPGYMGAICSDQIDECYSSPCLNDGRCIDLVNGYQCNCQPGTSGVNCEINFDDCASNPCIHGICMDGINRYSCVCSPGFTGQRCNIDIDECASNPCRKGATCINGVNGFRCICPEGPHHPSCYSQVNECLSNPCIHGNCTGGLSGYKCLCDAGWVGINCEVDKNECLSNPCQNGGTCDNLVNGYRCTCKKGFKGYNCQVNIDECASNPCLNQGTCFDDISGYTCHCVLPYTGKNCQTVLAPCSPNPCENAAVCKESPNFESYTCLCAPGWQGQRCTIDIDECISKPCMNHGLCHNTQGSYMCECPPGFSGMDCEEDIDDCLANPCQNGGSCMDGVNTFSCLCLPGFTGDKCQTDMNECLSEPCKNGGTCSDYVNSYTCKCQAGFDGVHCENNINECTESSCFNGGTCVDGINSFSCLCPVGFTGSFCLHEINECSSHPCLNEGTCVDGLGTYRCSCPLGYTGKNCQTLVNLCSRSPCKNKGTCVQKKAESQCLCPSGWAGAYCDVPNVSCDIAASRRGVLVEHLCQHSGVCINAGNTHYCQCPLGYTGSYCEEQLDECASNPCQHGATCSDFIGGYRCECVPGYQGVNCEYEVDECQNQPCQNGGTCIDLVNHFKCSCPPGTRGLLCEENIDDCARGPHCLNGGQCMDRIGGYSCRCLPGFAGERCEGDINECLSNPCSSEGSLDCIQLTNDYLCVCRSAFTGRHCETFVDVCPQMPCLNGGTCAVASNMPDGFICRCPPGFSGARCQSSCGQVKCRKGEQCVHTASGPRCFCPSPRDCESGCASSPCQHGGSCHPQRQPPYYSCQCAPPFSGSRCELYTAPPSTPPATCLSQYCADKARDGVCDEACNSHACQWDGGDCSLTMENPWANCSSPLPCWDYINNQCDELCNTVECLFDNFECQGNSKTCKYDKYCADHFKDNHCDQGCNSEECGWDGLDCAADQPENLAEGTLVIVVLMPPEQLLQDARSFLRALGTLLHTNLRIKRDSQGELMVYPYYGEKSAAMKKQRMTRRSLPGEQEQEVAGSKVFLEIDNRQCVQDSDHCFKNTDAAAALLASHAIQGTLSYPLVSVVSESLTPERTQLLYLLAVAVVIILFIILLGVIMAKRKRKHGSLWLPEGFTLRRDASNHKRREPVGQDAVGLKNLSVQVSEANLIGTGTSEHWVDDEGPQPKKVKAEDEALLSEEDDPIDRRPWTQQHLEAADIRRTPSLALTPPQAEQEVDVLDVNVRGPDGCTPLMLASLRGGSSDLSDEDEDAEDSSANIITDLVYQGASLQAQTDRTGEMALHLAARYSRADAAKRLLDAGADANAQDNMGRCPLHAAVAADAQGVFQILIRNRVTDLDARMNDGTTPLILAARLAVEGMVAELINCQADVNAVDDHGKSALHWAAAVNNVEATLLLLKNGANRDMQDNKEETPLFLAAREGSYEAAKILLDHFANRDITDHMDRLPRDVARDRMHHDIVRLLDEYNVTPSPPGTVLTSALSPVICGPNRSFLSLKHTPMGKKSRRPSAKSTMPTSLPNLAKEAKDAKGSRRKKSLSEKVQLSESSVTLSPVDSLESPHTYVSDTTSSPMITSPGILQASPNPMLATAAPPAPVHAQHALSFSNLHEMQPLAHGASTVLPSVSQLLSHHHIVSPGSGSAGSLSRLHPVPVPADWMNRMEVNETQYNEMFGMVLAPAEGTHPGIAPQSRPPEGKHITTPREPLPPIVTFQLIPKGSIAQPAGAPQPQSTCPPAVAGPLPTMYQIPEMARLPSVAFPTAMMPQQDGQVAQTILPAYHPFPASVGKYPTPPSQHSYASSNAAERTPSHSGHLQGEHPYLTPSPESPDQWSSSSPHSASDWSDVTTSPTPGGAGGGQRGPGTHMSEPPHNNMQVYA
Chain of Neurogenic locus notch homolog protein 3 (Homo sapiens) (Q9UM47 whole entry, looked up): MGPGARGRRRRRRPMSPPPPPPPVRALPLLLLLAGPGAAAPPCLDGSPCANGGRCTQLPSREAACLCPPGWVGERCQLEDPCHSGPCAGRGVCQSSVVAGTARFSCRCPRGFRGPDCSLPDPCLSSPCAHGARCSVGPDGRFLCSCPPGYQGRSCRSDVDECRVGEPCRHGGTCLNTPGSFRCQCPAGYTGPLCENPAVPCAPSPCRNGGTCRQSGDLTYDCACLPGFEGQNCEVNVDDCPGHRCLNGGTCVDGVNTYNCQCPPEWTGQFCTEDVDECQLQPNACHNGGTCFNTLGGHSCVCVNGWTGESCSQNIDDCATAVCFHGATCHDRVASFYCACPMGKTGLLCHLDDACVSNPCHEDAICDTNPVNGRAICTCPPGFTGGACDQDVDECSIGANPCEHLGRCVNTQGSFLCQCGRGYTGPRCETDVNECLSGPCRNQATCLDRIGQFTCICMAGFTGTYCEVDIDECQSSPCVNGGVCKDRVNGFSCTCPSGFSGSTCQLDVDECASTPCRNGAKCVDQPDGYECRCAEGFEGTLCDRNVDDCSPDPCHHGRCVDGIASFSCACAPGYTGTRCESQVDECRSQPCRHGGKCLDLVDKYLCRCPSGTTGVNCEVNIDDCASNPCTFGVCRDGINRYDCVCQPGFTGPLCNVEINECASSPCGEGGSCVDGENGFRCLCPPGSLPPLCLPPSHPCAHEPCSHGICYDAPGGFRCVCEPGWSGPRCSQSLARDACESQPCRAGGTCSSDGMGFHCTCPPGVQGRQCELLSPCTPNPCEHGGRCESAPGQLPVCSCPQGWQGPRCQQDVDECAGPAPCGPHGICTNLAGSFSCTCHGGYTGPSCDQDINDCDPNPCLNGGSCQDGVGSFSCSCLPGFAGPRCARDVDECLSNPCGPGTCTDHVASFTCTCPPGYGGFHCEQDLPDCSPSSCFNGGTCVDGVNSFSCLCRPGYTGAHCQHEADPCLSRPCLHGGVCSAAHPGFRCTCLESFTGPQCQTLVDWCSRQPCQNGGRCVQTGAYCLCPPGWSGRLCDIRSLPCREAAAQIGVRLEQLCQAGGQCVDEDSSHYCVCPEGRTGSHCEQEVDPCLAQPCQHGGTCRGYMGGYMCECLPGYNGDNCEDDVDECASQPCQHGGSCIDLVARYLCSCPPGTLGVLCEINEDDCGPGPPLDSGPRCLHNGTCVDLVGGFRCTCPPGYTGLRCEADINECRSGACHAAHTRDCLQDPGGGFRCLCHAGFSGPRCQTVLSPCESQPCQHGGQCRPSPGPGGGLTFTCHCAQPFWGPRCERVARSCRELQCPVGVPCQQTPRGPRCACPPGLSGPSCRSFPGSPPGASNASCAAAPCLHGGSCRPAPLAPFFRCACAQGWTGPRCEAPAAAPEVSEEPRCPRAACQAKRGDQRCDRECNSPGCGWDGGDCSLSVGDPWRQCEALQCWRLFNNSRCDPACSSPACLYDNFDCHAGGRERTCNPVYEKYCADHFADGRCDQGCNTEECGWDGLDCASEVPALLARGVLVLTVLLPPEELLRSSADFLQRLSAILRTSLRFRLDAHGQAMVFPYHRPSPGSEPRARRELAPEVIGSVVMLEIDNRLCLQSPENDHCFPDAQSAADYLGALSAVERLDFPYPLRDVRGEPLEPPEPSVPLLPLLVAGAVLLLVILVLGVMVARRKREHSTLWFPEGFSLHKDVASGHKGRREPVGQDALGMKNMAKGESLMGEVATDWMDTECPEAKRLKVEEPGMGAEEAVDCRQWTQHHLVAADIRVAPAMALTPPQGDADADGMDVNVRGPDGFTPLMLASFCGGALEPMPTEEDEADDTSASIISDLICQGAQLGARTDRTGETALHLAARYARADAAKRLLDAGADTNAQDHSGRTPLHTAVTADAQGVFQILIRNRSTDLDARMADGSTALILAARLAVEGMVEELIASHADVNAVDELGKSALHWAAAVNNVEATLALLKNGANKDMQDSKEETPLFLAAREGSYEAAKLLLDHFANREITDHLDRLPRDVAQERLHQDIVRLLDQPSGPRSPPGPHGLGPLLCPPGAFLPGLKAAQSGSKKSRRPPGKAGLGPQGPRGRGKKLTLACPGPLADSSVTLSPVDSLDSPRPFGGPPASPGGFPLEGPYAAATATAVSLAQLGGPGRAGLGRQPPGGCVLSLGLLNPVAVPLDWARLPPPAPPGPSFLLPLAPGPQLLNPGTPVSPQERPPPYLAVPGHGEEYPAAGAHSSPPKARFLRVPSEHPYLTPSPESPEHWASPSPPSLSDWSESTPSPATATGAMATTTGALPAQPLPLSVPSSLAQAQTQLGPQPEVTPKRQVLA

For the molecule `NC(=O)N1C(=O)C2C(C1=O)C1C=C(CCCO)C2C(c2ccc(CN3CCCC3)cc2)N1Cc1sc2ccccc2c1Cl` (stereo not given), the composite z-score was -0.161 in assay [1]; 0.224 in [2]; -0.0867 in assay [3]; 0.0718 in assay [4]; 0.0517 in assay [5]; 0.0965 in [6]. The composite z-score in assay [7] is 0.834; in [9], -0.835; in assay [10] it was -0.323; in [11] it was 0.634; in assay [15] it was 1.97; in assay [17] it was -0.208. Also, the results for the composite z-score in [18], in [19] and in assay [20] were -0.275, -0.348 and -0.112, respectively. For the same molecule, the z-score in assay [8] is -0.824 (inactive); in assay [12], -0.75 (inactive); in assay [13], -0.399 (inactive); in [14], -1.27 (inactive); in assay [16], 0.465 (inactive).
With `CC(=O)c1ccc(C(O)C2C=CC3C(=O)N(c4ccccc4)C(=O)C3N2Nc2ccc(C(C)C)cc2)cc1` (stereo not given), the composite z-score in assay [1] is 0.305; in [2] it was -0.152; in [3], -0.0226; in [4] it was 0.897; in assay [5], 1.37; in [6], 1.55. In addition, the composite z-score was 1.09 in assay [7]; 1.51 in assay [9]; -0.106 in assay [10]; 1.08 in [11]; 2.24 in assay [15]; 0.136 in assay [17]. Also, the figures for the composite z-score in assay [18], in assay [19] and in [20] were 0.101, 1.07 and 0.187, respectively. The z-score is 0.59 (inactive) in [8]; 1.24 (inactive) in assay [12]; 1.55 (inactive) in assay [13]; -0.0304 (inactive) in [14]; -0.541 (inactive) in assay [16].
For `O=C1N(Cc2ccccc2)c2ccccc2C[C@@]12COC(c1ccc(OCCCO)cc1)=N2`, the composite z-score in assay [1] is 0.689; in [2], 0.445; in assay [3], -0.0592; in assay [4], 0.979; in assay [5] it was 0.984; in assay [6], 1. The composite z-score is 1.23 in assay [7]; 0.361 in [9]; -0.0237 in assay [10]; 1.56 in [11]; 3 in assay [15]; 0.249 in assay [17]. The results for the composite z-score in assay [18], in assay [19] and in assay [20] were 1.07, 0.944 and -0.0238, respectively. Moreover, the z-score in assay [8] was -1.14 (inactive); in [12], -0.91 (inactive); in assay [13], -1.56 (inactive); in [14], 2.83 (inactive); in assay [16], 1.54 (inactive).
With `N#Cc1ccc(C(O)C2C=CC3C(=O)NC(=O)C3N2Nc2ccc(Cl)cc2Cl)cc1` (stereo not given), the composite z-score in [1] was -0.0161; in assay [2], -0.0803; in [3], -0.101; in assay [4], 0.116; in assay [5], 1.45; in assay [6] it was 1.82. Moreover, the composite z-score in assay [7] was 0.649; in assay [9] it was 0.119; in assay [10], -0.146; in assay [11], 0.156; in assay [15], 3.39; in [17], 0.103. Further, the composite z-score was -0.185 in [18], 0.559 in assay [19] and -0.0594 in assay [20]. In addition, the z-score in assay [8] is 1.79 (inactive); in [12], -2.93 (inactive); in assay [13], -0.615 (inactive); in [14] it was 0.448 (inactive); in [16], -0.343 (inactive).
As to `C=CCC(OC(C)=O)[C@@H]1[C@@H](N(Cc2cc3ccccc3o2)C(=O)c2cccc3ccccc23)c2cc(OCCCO)ccc2N1C(=O)c1ccc2ccccc2n1` (stereo not given in full), the composite z-score is 1.68 in assay [1]; 0.27 in assay [2]; -0.116 in [3]; 0.0823 in [4]; 0.16 in assay [5]; -0.0193 in assay [6]. Further, the composite z-score is -0.112 in assay [7]; -0.061 in assay [9]; -0.125 in [10]; 0.109 in [11]; 0.588 in assay [15]; -0.0285 in assay [17]. Besides, the composite z-score in assay [18] is 0.728; in assay [19] it was -0.127; in assay [20], -0.182. The z-score is -1.53 (inactive) in [8]; 0.472 (inactive) in assay [12]; -0.8 (inactive) in assay [13]; 0.12 (inactive) in assay [14]; 1.06 (inactive) in assay [16].
